In article PMC6451091, “NextPBM: a platform to study cell-specific transcription factor binding and cooperativity” one finds binding signal data, which are given here for 40 sequences.

In all, about 3,700 sequences were measured (“z-score”: median about 4, highest 2% from about 8.4 on). The list comes from a sample in which the highest values are over-represented; it also holds similar and randomly drawn sequences.

Assay [1] deals with PU.1 (IVT) (UniProt P17947 1-270). Description: protein-binding microarray (PBM); 20 mM HEPES pH 7.9, 100 mM NaCl, 1 mM DTT, 0.2 mg/mL BSA, 0.02% Triton X-100, 2% milk, 0.4 mg/mL salmon testes DNA; 1 h; temperature not stated; high values mean tight binding. To be noted: dsDNA, one strand shown. The gist of the method:
(§1)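 PU.1, full-length and untagged, came from coupled human in vitro transcription/translation and was bound for 1 h to double-stranded DNA microarrays of 20-bp genomic sites and single-nucleotide variants in HEPES pH 7.9, 100 mM NaCl, 2% milk and salmon testes DNA. After antibody detection, the values were taken as z-scores of scanned fluorescence normalised by linear regression.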

Assay [2] shares this target. The description is as above. To be noted: dsDNA, one strand shown. The gist of the method:
as §1
This is another data set of the same source.

For “GCCTAGCACAAAAAGGGGAAGTCAAATTGGTGCTAGGTCTTGATTCGCTTGACGCTGCTG”, the binding signal in the assay with PU.1 (IVT) [1] worked out at 8.09 z-score.
Same read-out and setting: with “GCCTAGCACAAAAAGGGGAAGTACTGCGAGTGCTAGGTCTTGATTCGCTTGACGCTGCTG” the figure was 8.58 z-score; with “GCCTAGCACAAAAAGGGGAAGTGACTTTCGTGCTAGGTCTTGATTCGCTTGACGCTGCTG”, 8.66 z-score.
On the same count and under the same terms, in the case of “GCCTAGCACAAAAAAGGGAAGTGGATGCTGTGCTAGGTCTTGATTCGCTTGACGCTGCTG” it was 7.67 z-score; in that of “GCCTAGCACAAAAAGGGGAAGTCAATTTTGTGCTAGGTCTTGATTCGCTTGACGCTGCTG”, 8.55 z-score; in that of “GCCTAGCACAAAAAAGGGAAGTGAAGTACGTGCTAGGTCTTGATTCGCTTGACGCTGCTG”, 7.2 z-score.
“GCCTAGCACAAAAAGGGGAAGTGATGGCGGTGCTAGGTCTTGATTCGCTTGACGCTGCTG” gave a binding signal in the assay with PU.1 (IVT) [1] of 8.22 z-score.
The same measure, in the same setting: with “GCCTAGCACAAAGAAGGGAAGTGACTTGCGTGCTAGGTCTTGATTCGCTTGACGCTGCTG” the figure was 3.86 z-score; with “GCCTAGCACAAAAGGAGGAAGTACTGTGAGTGCTAGGTCTTGATTCGCTTGACGCTGCTG”, 7.12 z-score; with “GCCTAGCACAAAAAGGGGAAGTTGGGGATGTGCTAGGTCTTGATTCGCTTGACGCTGCTG”, 8.45 z-score.
“GCCTAGCACAAAAAAAGGAAGTCTGTTTTGTGCTAGGTCTTGATTCGCTTGACGCTGCTG”: the binding signal with PU.1 (IVT) [2] was found to be 6.43 z-score.
Turning to “GCCTAGCACAAAAAAGGGAAGTGCAAGATGTGCTAGGTCTTGATTCGCTTGACGCTGCTG”, the binding signal with PU.1 (IVT) [1] amounted to 7.79 z-score.
Same read-out and setting: with “GCCTAGCACTTAAACAGGAAGTGTGTAATGTGCTAGGTCTTGATTCGCTTGACGCTGCTG” the figure was 5.79 z-score.
In turn, “GCCTAGCACTTAAGGAGGAACTGAAACCAGTGCTAGGTCTTGATTCGCTTGACGCTGCTG” registered a binding signal with PU.1 (IVT) [2] of 2.65 z-score.
On the same count and under the same terms, with “GCCTAGCACTAAAGGAGGAACTGAAAACAGTGCTAGGTCTTGATTCGCTTGACGCTGCTG” the figure was 3.62 z-score.
In turn, “GCCTAGCACTAAAAGAGGAACTGAAACCAGTGCTAGGTCTTGATTCGCTTGACGCTGCTG” showed a binding signal with PU.1 (IVT) [1] of 6.72 z-score.
For “GCCTAGCACCTGCAAAGGAAGTCTGGGCCGTGCTAGGTCTTGATTCGCTTGACGCTGCTG”, the binding signal with PU.1 (IVT) [2] turned out to be 0.767 z-score.
With “GCCTAGCACTGGAAGAGGAAGTTGGTTTTGTGCTAGGTCTTGATTCGCTTGACGCTGCTG”, the binding signal in the assay with PU.1 (IVT) [1] is 7.15 z-score.
“GCCTAGCACCATTTGTAGAAGTACTGTGCGTGCTAGGTCTTGATTCGCTTGACGCTGCTG” gave a binding signal with PU.1 (IVT) [2] of 0.808 z-score.
With “GCCTAGCACAAAAAGCAGAAGTGTTCTGTGTGCTAGGTCTTGATTCGCTTGACGCTGCTG”, in the assay with PU.1 (IVT) [1], the binding signal amounted to 6.88 z-score.
As for “GCCTAGCACAAAAAGGGGAAGTCTGGACTGTGCTAGGTCTTGATTCGCTTGACGCTGCTG”, the binding signal with PU.1 (IVT) [1] amounted to 7.65 z-score.
Still for that read-out and setting: in the case of “GCCTAGCACAAAAAGGGGAAGTGCTTTCTGTGCTAGGTCTTGATTCGCTTGACGCTGCTG” it was 8.76 z-score.
“GCCTAGCACAAAAAGGGGAAGTGTGCTGCGTGCTAGGTCTTGATTCGCTTGACGCTGCTG” had a binding signal with PU.1 (IVT) [1] of 8.33 z-score.
For “GCCTAGCACGAAAAGAGGAAGTCAAATTTGTGCTAGGTCTTGATTCGCTTGACGCTGCTG”, the binding signal with PU.1 (IVT) [1] came out at 8.44 z-score.
Turning to “GCCTAGCACGAAAAGAGGAAGTGGAATTTGTGCTAGGTCTTGATTCGCTTGACGCTGCTG”, the binding signal with PU.1 (IVT) [1] came out at 8.92 z-score.
The same measure, in the same setting: with “GCCTAGCACGAAATGAGGAAGTGCTAGTGGTGCTAGGTCTTGATTCGCTTGACGCTGCTG” the figure was 8.07 z-score; with “GCCTAGCACAGAAAAAGGAAGTGGAATTTGTGCTAGGTCTTGATTCGCTTGACGCTGCTG”, 6.29 z-score.
The same measure, in the same setting: in the case of “GCCTAGCACGAAATGAGGAAGTGGCTGGTGTGCTAGGTCTTGATTCGCTTGACGCTGCTG” it was 7.9 z-score; in that of “GCCTAGCACGAAAAGAGGAAGTCAGAAATGTGCTAGGTCTTGATTCGCTTGACGCTGCTG”, 8.35 z-score; in that of “GCCTAGCACGAAAAGAGGAAGTCAAATTCGTGCTAGGTCTTGATTCGCTTGACGCTGCTG”, 8.31 z-score.
The same measure, in the same setting: with “GCCTAGCACGAAAAGAGGAAGTCAGACTAGTGCTAGGTCTTGATTCGCTTGACGCTGCTG” the figure was 8.15 z-score; with “GCCTAGCACGAAAAGAGGAAGTCGAATTAGTGCTAGGTCTTGATTCGCTTGACGCTGCTG”, 8.06 z-score; with “GCCTAGCACGGAAAGAGGAAGTCAAAAATGTGCTAGGTCTTGATTCGCTTGACGCTGCTG”, 7.85 z-score.
On to “GCCTAGCACGAAATGAGGAAGTGAAATTGGTGCTAGGTCTTGATTCGCTTGACGCTGCTG”, for which, in the assay with PU.1 (IVT) [1], the binding signal was 8.42 z-score.
Still for that read-out and setting: in the case of “GCCTAGCACGAAAAGAGGAAGTCAAACTTGTGCTAGGTCTTGATTCGCTTGACGCTGCTG” it was 8.22 z-score; in that of “GCCTAGCACAAAAAAAGGAAATGAAAGTAGTGCTAGGTCTTGATTCGCTTGACGCTGCTG”, 3.32 z-score.
In turn, “GCCTAGCACGTCAAAAAAAGGAAAAAGCCGTGCTAGGTCTTGATTCGCTTGACGCTGCTG” had a binding signal with PU.1 (IVT) [2] of 0.885 z-score.
On to “GCCTAGCACAAGAAGCGGAAGTGAAAGACGTGCTAGGTCTTGATTCGCTTGACGCTGCTG”, for which the binding signal with PU.1 (IVT) [1] was found to be 6.8 z-score.
For the sequence “GCCTAGCACAGAAAAAGGAACTGGCTAGAGTGCTAGGTCTTGATTCGCTTGACGCTGCTG”, in the assay with PU.1 (IVT) [2], the binding signal turned out to be 3.75 z-score.
For the sequence “GCCTAGCACCAAAAGAGGAAGTGAGAAGCGTGCTAGGTCTTGATTCGCTTGACGCTGCTG”, the binding signal with PU.1 (IVT) [1] came to 8.31 z-score.
